From PubChem BioAssay (Tox21)
Results filed as inconclusive are left out. Active and inactive are the calls of the source. Unless noted, the call rests on the fitted dose curve; in most records, active means well fitted curve in the direction sought with a large enough effect in the repeat runs; inconclusive means weak or mixed curves; inactive means no such curve, though single readings can be large; an effect the other way counts as inactive or inconclusive.

Key:
[1] = target: Thyrotropin receptor (Homo sapiens) (UniProt P16473); experiment: qHTS assay to identify small molecule antagonists of the thyroid stimulating hormone receptor (TSHR) signaling pathway (AID 1259385; calls by dose curve; further: nearly all actives have a fitted effect of over 20% in size)
Sequence of Thyrotropin receptor (Homo sapiens) (P16473 whole entry, looked up): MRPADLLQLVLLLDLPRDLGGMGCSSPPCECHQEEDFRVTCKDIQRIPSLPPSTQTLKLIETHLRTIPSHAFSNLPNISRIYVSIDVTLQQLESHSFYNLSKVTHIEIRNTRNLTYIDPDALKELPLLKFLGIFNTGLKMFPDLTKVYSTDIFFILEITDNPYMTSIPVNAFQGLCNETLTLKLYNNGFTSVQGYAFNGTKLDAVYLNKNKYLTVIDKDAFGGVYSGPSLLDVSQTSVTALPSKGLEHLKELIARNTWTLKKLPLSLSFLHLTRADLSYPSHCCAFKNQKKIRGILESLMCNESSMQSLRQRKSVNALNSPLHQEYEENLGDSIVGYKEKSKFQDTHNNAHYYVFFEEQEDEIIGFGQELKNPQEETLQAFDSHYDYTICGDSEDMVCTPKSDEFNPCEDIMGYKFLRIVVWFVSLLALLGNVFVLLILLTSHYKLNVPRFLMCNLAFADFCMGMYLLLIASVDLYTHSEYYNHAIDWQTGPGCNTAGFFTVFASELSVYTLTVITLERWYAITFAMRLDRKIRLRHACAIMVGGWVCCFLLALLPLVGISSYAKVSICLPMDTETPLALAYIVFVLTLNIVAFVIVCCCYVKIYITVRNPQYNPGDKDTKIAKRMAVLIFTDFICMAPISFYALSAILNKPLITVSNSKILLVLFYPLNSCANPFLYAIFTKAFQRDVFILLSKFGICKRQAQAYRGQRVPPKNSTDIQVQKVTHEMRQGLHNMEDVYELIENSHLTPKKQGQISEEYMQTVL
Summary of the method: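 TSHR-HEK293 cells were plated and held 18 h at 37C/5% CO2, then given compound plus Ro20-1724 and stimulated with TSH at 1.5 ng/mL final. After 30 min at room temperature, cAMP was detected with cAMP-d2/anti-cAMP-cryptate (1 h) by fluorescence.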

[2] = qHTS assay to identify small molecule agonists of the estrogen receptor alpha (ER-alpha) signaling pathway in the presence of an antagonist - cell viability counter screen (AID 1259386);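 further: series mostly up to about 92 µM; cells exposed to compounds for 22 h at 37 °C before the viability read; nearly all actives have a fitted effect of over 30% in size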
Summary of the method: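 Using estrogen-depleted VM7Luc4E2 cells, the 15-concentration compound series was applied together with 10.0nM ICI-182,780 and incubated 22hr at 37C/5% CO2. Cell viability was then scored by CellTiter-Fluor.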

[3] = target: Progesterone receptor (Homo sapiens) (UniProt P06401); experiment: qHTS assay to identify small molecule agonists of the progesterone receptor (PR) signaling pathway (AID 1346784; calls by dose curve; further: nearly all actives have a fitted effect of over 30% in size; further: potency means the concentration at half of the fitted maximal effect)
Sequence of Progesterone receptor (Homo sapiens) (P06401 whole entry, looked up): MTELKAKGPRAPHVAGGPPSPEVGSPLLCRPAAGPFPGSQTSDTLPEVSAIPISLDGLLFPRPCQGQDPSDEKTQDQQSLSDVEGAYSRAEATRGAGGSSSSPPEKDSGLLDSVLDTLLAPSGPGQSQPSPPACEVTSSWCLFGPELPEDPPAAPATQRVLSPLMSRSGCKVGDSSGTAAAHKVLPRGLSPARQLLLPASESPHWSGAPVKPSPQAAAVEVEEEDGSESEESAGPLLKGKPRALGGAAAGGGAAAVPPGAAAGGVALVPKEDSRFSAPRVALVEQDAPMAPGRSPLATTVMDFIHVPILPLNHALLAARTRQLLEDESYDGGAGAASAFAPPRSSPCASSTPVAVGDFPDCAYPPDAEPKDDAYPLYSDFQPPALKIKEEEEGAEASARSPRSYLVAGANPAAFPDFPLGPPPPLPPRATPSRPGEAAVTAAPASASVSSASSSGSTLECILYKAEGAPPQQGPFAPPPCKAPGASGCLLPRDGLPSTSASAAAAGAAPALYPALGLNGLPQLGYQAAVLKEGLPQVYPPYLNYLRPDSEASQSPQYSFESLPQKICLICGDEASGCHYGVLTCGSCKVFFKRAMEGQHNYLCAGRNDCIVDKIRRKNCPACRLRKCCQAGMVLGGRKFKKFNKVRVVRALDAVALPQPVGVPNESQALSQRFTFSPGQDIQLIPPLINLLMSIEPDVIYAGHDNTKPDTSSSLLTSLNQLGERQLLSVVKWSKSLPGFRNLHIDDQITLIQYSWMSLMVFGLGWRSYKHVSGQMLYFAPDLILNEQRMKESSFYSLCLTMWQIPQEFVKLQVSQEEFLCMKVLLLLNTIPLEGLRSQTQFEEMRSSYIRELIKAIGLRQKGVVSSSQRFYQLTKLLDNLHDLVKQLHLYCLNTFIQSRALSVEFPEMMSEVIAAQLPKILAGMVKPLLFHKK
Summary of the method: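 Seed PR-UAS-bla HEK 293T cells (2% charcoal-stripped FBS), incubate 6 hr at 37C; add compounds in DMSO, 16 hr at 37C; add LiveBLAzer B/G substrate, 2 hr RT; read fluorescence intensity.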

[4] = target: Progesterone receptor (Homo sapiens) (UniProt P06401); experiment: qHTS assay to identify small molecule antagonists of the progesterone receptor (PR) signaling pathway (AID 1346795; active means well fitted inhibition curve with a large enough effect in the signal ratio in the repeat runs, not every such curve was filed as active; the % refers to the signal ratio)
Summary of the method: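 Screening used a GripTite HEK293T line with PR-responsive UAS-beta-lactamase. Cells were challenged with compound in the presence of 1 nM R5020 final for 16 hr at 37C; B/G FRET substrate, 2 hr room temperature, fluorescence.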

[5] = qHTS assay to identify small molecule antagonists of the progesterone receptor (PR) signaling pathway - cell viability counter screen (AID 1346798); further: series mostly up to about 92 µM; nearly all actives have a fitted effect of over 50% in size
Summary of the method: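 Measures cytotoxicity in parallel with the PR antagonist reporter read: HEK293T PR-UAS-bla cells get compound and R5020 for 16 hr, and remaining viable cells are quantified by CellTiter-Glo luminescence.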

[6] = qHTS assay to identify small molecule agonists of the progesterone receptor (PR) signaling pathway - cell viability counter screen (AID 1346799; calls by dose curve; further: nearly all actives have a fitted effect of over 45% in size)
Summary of the method: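 Using the same plates as the PR reporter screen, HEK293T PR-UAS-bla cells received compounds for 16 hr at 37C and were then lysed with CellTiter-Glo; luminescence was read 30 min later at room temperature.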

[7] = qHTS assay to identify small molecule agonists of the TGF-beta/Smad signaling pathway - cell viability counter screen (AID 1346829); further: top concentration of the series differs between compounds; nearly all actives have a fitted effect of over 45% in size
Summary of the method: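 Luminescence from CellTiter-Glo, read after a 30 min room-temperature incubation, gives cell viability of SBE-bla HEK 293T cells treated 5 hr with compounds at 37 C.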

[8] = qHTS assay to identify small molecule agonists of the TGF-beta/Smad signaling pathway (AID 1346859; active means well fitted activation curve with a large enough effect in the signal ratio in the repeat runs, not every such curve was filed as active; the % refers to the signal ratio; further: series mostly up to about 77 µM)
Summary of the method: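 Beta-lactamase reporter activity downstream of Smad binding elements was measured in stably transfected HEK 293T cells; compounds were incubated for 5 hr, substrate for 2 hr at room temperature.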

[9] = Human pregnane X receptor (PXR) small molecule agonists, qHTS cell viability counter screen (AID 1346977); further: nearly all actives have a fitted effect of over 50% in size
Summary of the method: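 After a 5hr pre-incubation, PXR-Luc HepG2 cells received compounds plus positive control in DMSO and were kept 24hr at 37C. Cell viability was quantified by fluorescence from CellTiter-Fluor added for the final hour.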

[10] = Caspase-3/7 induction in HepG2 cells by small molecules, qHTS assay (AID 1346978); further: nearly all actives have a fitted effect of over 15% in size
Summary of the method: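 Wild-type HepG2 cells (2,000/well) were settled 5 h at 37 C, 5% CO2, then exposed to compounds in DMSO for 17 h. Caspase-3/7 activity was read by luminescence 30 min after adding Caspase-Glo 3/7 reagent at room temperature.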

[11] = Caspase-3/7 induction in CHO-K1 cells by small molecules, qHTS cell viability counter screen (AID 1346979); further: nearly all actives have a fitted effect of over 35% in size
Summary of the method: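 Multiplexed with Caspase-Glo 3/7 in CHO-K1 cells, this counter screen added CellTiter-Fluor after 16hr of compound exposure and recorded fluorescence 1hr later.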

[12] = Caspase-3/7 induction in CHO-K1 cells by small molecules, qHTS assay (AID 1346980); further: nearly all actives have a fitted effect of over 15% in size
Summary of the method: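 Wild-type cells were seeded at 1,500 per well and settled 5 hr at 37 C, 5% CO2, then exposed to DMSO-dissolved compounds for 17 hr. Caspase-Glo 3/7 reagent was added, and luminescence was read after 30min at room temperature.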

[13] = Caspase-3/7 induction in HepG2 cells by small molecules, qHTS cell viability counter screen (AID 1346981); further: series mostly up to about 92 µM; nearly all actives have a fitted effect of over 30% in size
Summary of the method: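 After a 5-hr attachment period at 37 C and 5% CO2, wild-type HepG2 cells received compounds in DMSO. Sixteen hours later CellTiter-Fluor was dispensed and the fluorescent signal quantified after a further hour.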

[14] = target: Nuclear receptor subfamily 1 group I member 2 (Homo sapiens) (UniProt O75469); experiment: Human pregnane X receptor (PXR) small molecule agonists, qHTS assay (AID 1346982); further: nearly all actives have a fitted effect of over 35% in size; further: potency means the concentration at half of the fitted maximal effect
Sequence of Nuclear receptor subfamily 1 group I member 2 (Homo sapiens) (O75469 whole entry, looked up): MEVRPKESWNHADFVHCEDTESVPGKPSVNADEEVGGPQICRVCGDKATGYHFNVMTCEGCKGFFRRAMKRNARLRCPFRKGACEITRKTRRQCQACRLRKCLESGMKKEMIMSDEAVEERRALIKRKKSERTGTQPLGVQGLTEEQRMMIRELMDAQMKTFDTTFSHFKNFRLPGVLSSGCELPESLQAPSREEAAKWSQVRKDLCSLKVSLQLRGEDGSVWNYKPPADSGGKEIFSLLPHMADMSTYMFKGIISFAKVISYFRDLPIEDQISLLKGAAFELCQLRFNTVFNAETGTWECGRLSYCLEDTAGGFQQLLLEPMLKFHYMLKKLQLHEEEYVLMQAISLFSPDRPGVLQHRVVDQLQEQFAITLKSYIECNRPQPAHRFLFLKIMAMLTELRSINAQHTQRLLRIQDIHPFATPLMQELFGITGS
Summary of the method: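 Tox21 qHTS; PXR-Luc HepG2; compounds pinned from DMSO; 24 hr, 37 C; ONE-Glo luciferase detection, 30 min room temperature.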

[15] = qHTS assay to identify small molecule antagonists of the TGF-beta/Smad signaling pathway - cell viability counter screen (AID 1346824); further: nearly all actives have a fitted effect of over 50% in size
Summary of the method: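 SBE-bla HEK 293T cells were plated overnight at 37 C, then given compounds in DMSO plus TGF-beta1 (added as 0.25 ng/mL solution) for 5 hr. After the bla read, CellTiter-Glo was added to the same wells and luminescence read after 30 min at room temperature.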

[16] = target: Thyrotropin-releasing hormone receptor (Homo sapiens) (UniProt P34981); experiment: qHTS assay to identify small molecule antagonists of the thyrotropin-releasing hormone receptor (TRHR) signaling pathway (AID 1346877; active means well fitted inhibition curve with a large enough effect in the repeat runs, not every such curve was filed as active; further: series mostly up to about 51 µM)
Sequence of Thyrotropin-releasing hormone receptor (Homo sapiens) (P34981 whole entry, looked up): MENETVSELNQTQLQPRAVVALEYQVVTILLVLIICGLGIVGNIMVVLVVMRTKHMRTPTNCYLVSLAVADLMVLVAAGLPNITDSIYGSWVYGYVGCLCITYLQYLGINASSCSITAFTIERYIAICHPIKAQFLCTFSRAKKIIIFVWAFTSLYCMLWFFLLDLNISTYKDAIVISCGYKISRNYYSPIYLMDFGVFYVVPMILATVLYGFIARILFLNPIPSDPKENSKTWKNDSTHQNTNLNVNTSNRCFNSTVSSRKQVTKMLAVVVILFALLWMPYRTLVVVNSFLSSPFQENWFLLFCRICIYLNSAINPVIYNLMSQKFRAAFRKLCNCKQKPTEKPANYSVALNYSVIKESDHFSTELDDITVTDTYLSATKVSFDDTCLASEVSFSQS
Summary of the method: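 Calcium signal in dye-loaded TRHR/HEK293 cells; compounds added 5 min before TRH (1 nM final); fluorescence monitored 3 min at 1 s steps.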

[17] = target: Thyrotropin-releasing hormone receptor (Homo sapiens) (UniProt P34981); experiment: qHTS assay to identify small molecule agonists of the thyrotropin-releasing hormone receptor (TRHR) signaling pathway (AID 1346891; calls by dose curve;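 further: HEK293 cells expressing TRHR with calcium dye readout; series mostly up to about 58 µM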)
Summary of the method: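 Overnight-plated (18 h, 37 °C, 5% CO2) TRHR-Hek293 cells; 2 h calcium dye at 37 °C; compound in DMSO; 3-min kinetic fluorescence read.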

[18] = target: Nuclear receptor subfamily 1 group I member 2 (Rattus norvegicus) (UniProt Q9R1A7); experiment: Rat pregnane X receptor (rPXR) activation by small molecules, qHTS assay (AID 1346983); details: rPXR luciferase reporter cells, One-Glo luminescence, 24 h; max activation: stronger effect = higher value; further: nearly all actives have a fitted effect of over 20% in size
Sequence of Nuclear receptor subfamily 1 group I member 2 (Rattus norvegicus) (Q9R1A7 whole entry, looked up): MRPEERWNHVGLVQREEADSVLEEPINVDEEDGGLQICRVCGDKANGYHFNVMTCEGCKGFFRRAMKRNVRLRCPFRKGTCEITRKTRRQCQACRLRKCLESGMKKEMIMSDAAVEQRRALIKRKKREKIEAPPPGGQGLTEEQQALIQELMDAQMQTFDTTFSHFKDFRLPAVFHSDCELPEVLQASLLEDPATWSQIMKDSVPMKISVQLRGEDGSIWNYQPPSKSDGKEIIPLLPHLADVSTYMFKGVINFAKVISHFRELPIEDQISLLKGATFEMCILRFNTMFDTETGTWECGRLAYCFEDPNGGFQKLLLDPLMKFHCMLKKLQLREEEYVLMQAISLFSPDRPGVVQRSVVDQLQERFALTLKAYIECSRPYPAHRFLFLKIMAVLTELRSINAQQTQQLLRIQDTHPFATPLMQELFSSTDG
Summary of the method: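 Cell-based rPXR luciferase reporter assay, 2,000 cells per well, rested 5hr at 37 C before compound addition in DMSO, then 24 hr at 37 C. One-Glo reagent was added and luminescence read after 30 min at room temperature.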

[19] = target: Nuclear receptor subfamily 1 group I member 2 (Homo sapiens) (UniProt O75469); experiment: CYP3A4 induction through human pregnane X receptor (PXR) by small molecules, qHTS assay (AID 1346984); further: nearly all actives have a fitted effect of over 40% in size
Summary of the method: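 Cells (DPX-2; HepG2 with PXR element plus CYP3A4-promoter luciferase) settled 5hr, then were treated 24hr at 37C. A 3hr, 3uM-final Luciferin-IPA step preceded luminescence measurement with One-Glo.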

[20] = target: Nuclear receptor subfamily 1 group I member 2 (Homo sapiens) (UniProt O75469); experiment: Human pregnane X receptor (PXR) activation by small molecules, qHTS assay (AID 1346985); further: nearly all actives have a fitted effect of over 40% in size
Summary of the method: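 DPX-2 cells (HepG2 co-transfected with a PXR response element and a CYP3A4-promoter luciferase construct) were seeded at 2,000 per well, rested 5 hr at 37C, then exposed to DMSO-dissolved compounds for 24 hr. Activation was read as luciferase luminescence.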
On the % scale 0 is the no-effect control and ±100 the full control effect.

NCCN1CCNC1=O
inactive: Potency [1] | outcome [2] | Potency [3] | Potency [4] | Potency [5] | Potency [6] | outcome [7] | outcome [8] | Potency [9] | outcome [10] | Potency [11] | outcome [12] | outcome [13] | Potency [14]

COC[C@H](c1ccc(C(F)(F)F)cc1)N1CCN(C2(C)CCN(C(=O)c3c(C)ncnc3C)CC2)C[C@H]1C
inactive: Potency [1] | outcome [2] | Potency [3] | Potency [4] | Potency [5] | outcome [15] | outcome [7] | outcome [8] | outcome [16] | outcome [17] | Potency [9] | outcome [10] | Potency [11] | outcome [12] | outcome [13] | Potency [14]

C=C(C)C1CC=C(C)C(O)C1 (centres undefined)
inactive: Potency [1] | outcome [2] | Potency [5] | outcome [15] | outcome [7] | outcome [8] | outcome [16] | outcome [17] | Potency [9] | outcome [10] | outcome [12] | outcome [13]
active: Potency [3] 17.3 µM | Potency [14] 48.8 µM

CC1(C)OC(=O)Nc2ccc(Br)cc21
inactive: Potency [1] | outcome [2] | Potency [3] | Potency [5] | Potency [6] | outcome [15] | outcome [7] | outcome [8] | outcome [17] | Potency [9] | outcome [10] | Potency [11] | outcome [12] | outcome [13]
active: Potency [14] 23.7 µM

C[C@H]1O[C@@H](n2cc(F)c(=O)[nH]c2=O)[C@H](O)[C@@H]1O
inactive: Potency [1] | outcome [2] | Potency [3] | Potency [4] | Potency [5] | outcome [15] | outcome [7] | outcome [8] | outcome [17] | Potency [9] | outcome [10] | outcome [12] | outcome [13] | Potency [14] | max activation [18] -1.26% | Potency [19] | Potency [20]

NS(=O)(=O)c1cc(C2(O)NC(=O)c3ccccc32)ccc1Cl (centres undefined)
inactive: Potency [1] | outcome [2] | Potency [3] | Potency [5] | Potency [6] | outcome [15] | outcome [7] | outcome [8] | outcome [16] | outcome [17] | Potency [9] | outcome [10] | outcome [12] | outcome [13] | max activation [18] -0.257%

N#CCc1ccccc1[N+](=O)[O-]
inactive: Potency [1] | outcome [2] | Potency [3] | Potency [4] | Potency [5] | outcome [15] | outcome [7] | outcome [8] | outcome [16] | outcome [17] | Potency [9] | outcome [10] | Potency [11] | outcome [12]

C1C2OC2C2C1C1CC2C2OC12 (centres undefined)
inactive: outcome [2] | Potency [3] | Potency [4] | Potency [5] | Potency [6] | outcome [15] | outcome [7] | outcome [8] | outcome [16] | outcome [17] | Potency [9] | outcome [10] | Potency [11] | outcome [12] | outcome [13] | Potency [14]

CC(=O)N[C@@H](CCC(N)=O)C(=O)O
inactive: outcome [2] | Potency [3] | Potency [4] | Potency [5] | Potency [6] | outcome [15] | outcome [7] | outcome [8] | outcome [16] | outcome [17] | outcome [10] | Potency [11] | outcome [12] | outcome [13] | Potency [14]

O=C(O)/C=C/c1ccc(Cn2ccnc2)cc1
inactive: outcome [2] | Potency [3] | Potency [4] | Potency [5] | Potency [6] | outcome [15] | outcome [7] | outcome [8] | outcome [16] | outcome [17] | outcome [10] | Potency [11] | outcome [12] | outcome [13] | max activation [18] -1.1%

CN1[C@@H]2CC[C@H]1CC(NC(=O)n1c(=O)[nH]c3ccccc31)C2 (some centres undefined)
inactive: outcome [2] | Potency [3] | Potency [4] | Potency [5] | Potency [6] | outcome [15] | outcome [7] | outcome [8] | outcome [16] | outcome [17] | Potency [9] | outcome [10] | Potency [11] | outcome [12] | outcome [13] | Potency [14]

CC(=O)OC(C)(C)C
inactive: outcome [2] | Potency [3] | Potency [4] | Potency [5] | Potency [6] | outcome [15] | outcome [7] | outcome [8] | outcome [16] | outcome [17] | Potency [9] | outcome [10] | Potency [11] | outcome [12] | outcome [13] | Potency [14]

COc1ccc(N=[N+]([O-])c2ccc(OC)cc2)cc1
inactive: Potency [1] | outcome [2] | Potency [4] | outcome [15] | outcome [7] | outcome [8] | outcome [17] | Potency [9] | outcome [10] | outcome [12]
active: Potency [14] 0.34 µM

OC[C@H]1O[C@@H]2O[C@H]3[C@H](O)[C@@H](O)[C@@H](O[C@H]4[C@H](O)[C@@H](O)[C@@H](O[C@H]5[C@H](O)[C@@H](O)[C@@H](O[C@H]6[C@H](O)[C@@H](O)[C@@H](O[C@H]7[C@H](O)[C@@H](O)[C@@H](O[C@H]8[C@H](O)[C@@H](O)[C@@H](O[C@H]9[C@H](O)[C@@H](O)[C@@H](O[C@H]1[C@H](O)[C@H]2O)O[C@@H]9CO)O[C@@H]8CO)O[C@@H]7CO)O[C@@H]6CO)O[C@@H]5CO)O[C@@H]4CO)O[C@@H]3CO
inactive: Potency [1] | outcome [2] | Potency [5] | Potency [6] | outcome [15] | outcome [7] | outcome [8] | outcome [16] | outcome [17] | Potency [9] | outcome [10] | Potency [11] | outcome [12] | outcome [13] | Potency [14]
